Compound activity: PubChem BioAssay, several laboratories
An excerpt weighted towards active compounds, which were near 2.4% of everything screened.
PfM18AAP inh – PfM18AAP enzyme inhibition. recombinant PfM18AAP, H-Glu-NHMec fluorogenic cleavage. inhibition, % at 7.35 µM. 1.2% of 290,000 active;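 active = inhibition above the campaign mean inhibition over all tested compounds plus 3 SD, cut at about 28% in these data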
APOBEC3G inh – inhibitors of human APOBEC3G DNA deaminase; Q9HC16; inhibition, % at 20 µM; 0.28% of 330,000 active; recombinant A3G, ssDNA deamination FAM/TAMRA fluorescence;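 active = inhibition of at least 40% at 20 µM, with no more than 30% in the related APOBEC3A deaminase screen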
Target sequence (Q9HC16 whole entry, looked up): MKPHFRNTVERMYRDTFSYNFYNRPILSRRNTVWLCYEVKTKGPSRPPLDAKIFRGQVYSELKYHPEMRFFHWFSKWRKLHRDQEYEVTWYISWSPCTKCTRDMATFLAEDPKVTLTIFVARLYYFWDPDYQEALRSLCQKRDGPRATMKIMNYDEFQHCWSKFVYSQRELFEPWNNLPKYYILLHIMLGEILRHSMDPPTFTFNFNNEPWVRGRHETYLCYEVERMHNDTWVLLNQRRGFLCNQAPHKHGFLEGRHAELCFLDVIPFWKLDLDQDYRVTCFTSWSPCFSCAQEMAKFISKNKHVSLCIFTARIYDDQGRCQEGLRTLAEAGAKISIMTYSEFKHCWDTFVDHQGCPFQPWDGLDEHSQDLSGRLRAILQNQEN
PfGluPho inh – PfG6PD (Plasmodium falciparum) enzyme inhibition; PfGluPho enzyme, NADPH resazurin-diaphorase fluorescence; inhibition, % at 20 µM; 0.78% of 350,000 active;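 active = inhibition reaching at least a set limit at 20 µM in the primary screen, cut at about 59% in these data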
Yeast superoxide – lowers age-related superoxide in aged yeast cells; superoxide response (% of plate mean), % at 10 µM; S. cerevisiae aged cells, superoxide DHE fluorescence; hits give low values; 0.18% of 330,000 active; AID 2690;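 active = superoxide response under a set limit, about three screen SD below normal, cut at about 65% in these data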;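 also: yeast aged for seven days with compound at 30 °C before DHE staining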
A3A deaminase – human APOBEC3A DNA deaminase inhibition | recombinant A3A, FAM/TAMRA ssDNA deamination fluorescence | inhibition, % at 20 µM | 0.41% of 330,000 active;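 active = at least 40% inhibition at 20 µM here, with at most 30% in a related deaminase screen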
Target sequence (P31941 whole entry, looked up): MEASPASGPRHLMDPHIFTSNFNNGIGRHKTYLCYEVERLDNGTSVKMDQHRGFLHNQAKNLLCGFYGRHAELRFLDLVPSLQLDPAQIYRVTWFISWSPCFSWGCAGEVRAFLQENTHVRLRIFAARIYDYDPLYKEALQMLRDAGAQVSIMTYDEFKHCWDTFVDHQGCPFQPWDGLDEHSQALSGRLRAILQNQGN
Of the large screens only hits and unclear results are named; the others gave an inactive call.

O=C(C[n+]1ccc2ccccc2c1)Nc1cc(C(F)(F)F)ccc1Cl	Yeast superoxide 59
COC(=O)c1ccccc1NC(=O)CSc1n[nH]c(C)n1	PfM18AAP inh 30
Cc1cc(NC(=O)CSC2=NS(=O)(=O)c3cc(F)ccc3N2)no1	none (no result: PfM18AAP inh)
COc1ccccc1C(CNC(=O)c1cccc(S(=O)(=O)N2c3ccccc3CC2C)c1)N(C)C (stereo unspecified)	none (no result: PfM18AAP inh, APOBEC3G inh, Yeast superoxide, A3A deaminase)
Cn1c(=O)c2[nH]c(-c3ccccc3Cl)c(O)c2n(C)c1=O	PfM18AAP inh 44
NS(=O)(=O)c1ccc(CCNC(=O)C2COc3ccccc3O2)cc1 (stereo unspecified)	none
CN(C)c1nc(=NCc2ccco2)ss1	PfM18AAP inh 47 (no result: APOBEC3G inh, A3A deaminase)
COc1ccc(S(=O)(=O)N2CCN(CC(=O)NC(C)c3cccs3)CC2)cc1 (stereo unspecified)	none (no result: PfM18AAP inh, APOBEC3G inh, Yeast superoxide, A3A deaminase)
COC(=O)c1sc(S(=O)(=O)Nc2c(C)nn(C)c2C)c(C(=O)OC)c1C	none (no result: PfM18AAP inh, Yeast superoxide)
O=C(NCc1ccc(F)cc1)C1CCC(CNc2c(N3CCCCC3)c(=O)c2=O)CC1 (stereo unspecified)	Yeast superoxide 63
COc1ccc2nc3cc(Cl)ccc3c(Nc3cc(CN4CCCC4)c(O)c(CN4CCCC4)c3)c2n1	PfM18AAP inh 28 (no result: PfGluPho inh)
CC(C)N(Cc1ccccc1)S(=O)(=O)c1ccc2c(c1)NC(=O)CO2	none
Clc1ccccc1N=Nc1ccccn1	PfGluPho inh 91 (no result: PfM18AAP inh, APOBEC3G inh, Yeast superoxide, A3A deaminase)
Cc1ccc(C)c(-n2cc[nH]c2=S)c1	PfM18AAP inh 30
Nc1c(/C=C2/C=CC(=O)C(O)=C2)c(=O)nc2sc(CC(=O)N3CCCCC3)nn12	PfM18AAP inh 64
CC(C)=C[C@@H]1C[C@H](C)[C@H]2CC[C@H](C)c3c(O)c(O)c(C)c1c32	PfGluPho inh 79 (no result: PfM18AAP inh)
Cc1cccc(C)c1NC(=O)C(C)N1CCCCC1 (stereo unspecified)	none
c1coc(-c2nc(-c3ccco3)c(-c3ccco3)nc2-c2ccco2)c1	PfM18AAP inh 60
Cc1cc2c(c(C)c1Br)C(c1ccc3c(c1)OCO3)CC(=O)O2 (stereo unspecified)	none (no result: PfM18AAP inh)
COC(=O)c1cccc(/C=N/NC(N)=S)c1O	PfM18AAP inh 31
OCC[C@@H]1NCc2cc(CO)cc(-c3ccccc3)c21	none (no result: PfM18AAP inh, APOBEC3G inh, Yeast superoxide, A3A deaminase)
Cc1ccc(-c2nnn(CC(=O)N(CC(=O)NC3CCCCC3)c3cnc4ccccc4c3)n2)o1	PfM18AAP inh 32
CC(=O)Nc1ccc(SCC(=O)c2cc(C)n(-c3ccccc3)c2C)cc1	none
Cc1ccccc1N=C(NO)c1nonc1N	PfM18AAP inh 29
Cc1ccc(NC2c3ncccc3C(=O)N2c2ccccc2C)cc1C (stereo unspecified)	PfM18AAP inh 29
COC1=CC(=O)C(C2CC(=O)c3c(O)cc(O)cc3O2)=CC1=O (stereo unspecified)	PfGluPho inh 124 (no result: PfM18AAP inh, APOBEC3G inh, Yeast superoxide, A3A deaminase)
CCOC(=O)c1c(C)[nH]c(C2=NNC(=NC3CC3)SC2)c1C	PfM18AAP inh 44
CC(Sc1ccc(S(=O)(=O)N2CCN(C)CC2)cn1)C(=O)Nc1cccc(Cl)c1Cl (stereo unspecified)	none (no result: PfM18AAP inh, APOBEC3G inh, Yeast superoxide, A3A deaminase)
O=S(=O)(Nc1ccccc1N1CCCCC1)c1ccccc1	none
O=C(Nc1ccc(N2CCOCC2)c(Cl)c1)c1cc2ccccc2o1	PfGluPho inh 126
Cc1c(Cl)c(-c2n[nH]c(=S)n2CC(C)C)nn1C	none
CCc1c(-c2ccccc2)nc2sc3c(c2c1N)CCCC3	none
Nc1nc(-c2ccc3c(c2)NC(=O)CO3)cs1	none
CN(C)c1ccc(NC(=O)C2C3C=CC(C3)C2C(=O)O)cc1 (stereo unspecified)	PfM18AAP inh 55
CC(=O)c1sc(C(=O)O)c(-c2ccco2)c1-c1ccco1	PfM18AAP inh 30
Oc1ccc2c(c1)OCC1(O)Cc3cc(O)c(O)cc3C21 (stereo unspecified)	none (no result: PfM18AAP inh, APOBEC3G inh, Yeast superoxide, A3A deaminase)
CC1=N/C(=C\c2ccc([N+](=O)[O-])cc2)C(=O)N1c1ccc(F)cc1F	none
O=c1cc(SCc2ccccc2)nc[nH]1	none (no result: PfM18AAP inh, APOBEC3G inh, Yeast superoxide, A3A deaminase)
CCOC(=O)NN1C(=O)c2ccccc2NC1c1ccccn1 (stereo unspecified)	PfM18AAP inh 30
CCC(C)n1c(-c2cccc(S(=O)(=O)N3CCOCC3)c2)n[nH]c1=S (stereo unspecified)	none (no result: PfM18AAP inh, Yeast superoxide)
Cc1cc(C)c(S(=O)(=O)/N=C2/C=C(Sc3ncn[nH]3)C(=O)c3ccccc32)cc1C	PfM18AAP inh 40, PfGluPho inh 109 (no result: APOBEC3G inh, A3A deaminase)
O=c1cnnc(N/N=C/c2c[nH]c3ccccc23)[nH]1	PfM18AAP inh 29
CC(=O)C1=C(c2ccc(Br)cc2)C(=O)c2ccccc2C1=O	PfGluPho inh 106 (no result: APOBEC3G inh, A3A deaminase)
CCCN(C(=O)CSc1nc2cc(S(=O)(=O)N(CC)CC)ccc2o1)C1CCS(=O)(=O)C1 (stereo unspecified)	none (no result: PfM18AAP inh)
N#C/C(=C\c1cc(Cl)c(OCc2ccc(Cl)cc2)c(Cl)c1)C(N)=O	none (no result: PfGluPho inh)
O=[N+]([O-])c1ccc(SNc2ccccc2)c([N+](=O)[O-])c1	none (no result: PfM18AAP inh, APOBEC3G inh, Yeast superoxide, A3A deaminase)
COc1ccc(C(=O)Nc2ccccc2N2CCCC2)cc1S(=O)(=O)N1CCOCC1	none (no result: PfM18AAP inh)
C#CCOCCOCCOCCNc1nc(N2CCN(C(=O)[C@H](CCCCN)n3cc(CCCC)nn3)CC2)nc(N2CCN(C(=O)[C@H](Cc3ccc(O)cc3)n3cc(CCO)nn3)CC2)n1	PfGluPho inh 76
N#CC1=C(SCc2ccccc2)NC(=O)CC1c1ccc(O)cc1 (stereo unspecified)	PfM18AAP inh 29
Cc1ccc(NC(=S)Nc2cccc3cnccc23)cc1C	none
Fc1ccc(-[n+]2nc(Nc3ccccc3)sc2-c2c(Cl)cccc2Cl)cc1	PfGluPho inh 64
O=C(/C=C/c1ccc(O)c(O)c1)c1ccc(S(=O)(=O)N2CCCCCC2)cc1	PfM18AAP inh 60
CCN(CC)c1ccc(C(NC(=O)C(C)C)c2ccc3cccnc3c2O)cc1 (stereo unspecified)	none (no result: PfM18AAP inh, APOBEC3G inh, Yeast superoxide, A3A deaminase)
NN(Cc1ccccc1)C(=S)Nc1ccc(Cl)c(Cl)c1	PfM18AAP inh 30
Cc1ccc2c(c1)Sc1c(ccc3ccccc13)N2	PfM18AAP inh 28
Cc1ccc(NC(=O)c2ccccc2)cc1	none
COc1cc(S(=O)(=O)N2CCN(C)CC2)c(OC)cc1Cl	none
O=c1cnnc(N/N=C/c2cccs2)[nH]1	PfM18AAP inh 30
C(=N\Nc1ccccn1)/c1c[nH]c2ccccc12	none
COc1ccc(S(=O)(=O)Nc2cc(C(C)C)c(O)cc2C)cc1	none
COC(=O)[C@]1(C)N[C@H](CN(C)C(=O)c2ccccc2)[C@@H]2C(=O)N(C)C(=O)[C@@H]21	none (no result: PfM18AAP inh)
Cc1ccc(S(=O)(=O)N2CCC3(CC2)OCCO3)cc1	none
O=C(O)c1cccc2c1C(=O)c1ccccc1C2=O	none
Cc1cc(C(C)(C)C)cc(C)c1Cn1c2[n+](c3ccc(C(F)(F)F)cc31)CCCCC2	none
